Measured values as given in PubChem BioAssay (NCI).
This is part of a sample that, as a whole, favours compounds with a hit. Of some 83,000 tested, about 20% had one in any assay.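 The endpoint reported here, percent growth, reads 100 for growth as untreated, 0 for no net growth and -100 for all cells dead.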 A number with no mark means an inactive call. Active and inactive are the calls of the source. The calls were made as follows: active = growth percent below 10; inactive = the rest.

What was measured:
Test in all cases: NCI-60 one-dose screen, 48 h (100 = growth as untreated, 0 = no growth, -100 = all killed)
Conditions in all cases: 10 µM unless noted
DU-145 prostate = tested on: DU-145 prostate
K-562 leukemia = tested on: K-562 leukemia
MALME-3M melanoma = tested on: MALME-3M melanoma
MDA-MB-231 breast = tested on: MDA-MB-231 breast
RXF 393 renal = tested on: RXF 393 renal
SF-268 CNS = tested on: SF-268 CNS
SF-295 CNS = tested on: SF-295 CNS
SF-539 CNS = tested on: SF-539 CNS
UACC-257 melanoma = tested on: UACC-257 melanoma
M14 melanoma = tested on: M14 melanoma
HCT-15 colon = tested on: HCT-15 colon
HT29 colon = tested on: HT29 colon
SNB-75 CNS = tested on: SNB-75 CNS
SNB-19 CNS = tested on: SNB-19 CNS
U251 CNS = tested on: U251 CNS
PC-3 prostate = tested on: PC-3 prostate
SK-MEL-5 melanoma = tested on: SK-MEL-5 melanoma
UACC-62 melanoma = tested on: UACC-62 melanoma
SK-MEL-28 melanoma = tested on: SK-MEL-28 melanoma
LOX IMVI melanoma = tested on: LOX IMVI melanoma

Structure (SMILES) | growth (DU-145 prostate) | growth (K-562 leukemia) | growth (MALME-3M melanoma) | growth (MDA-MB-231 breast) | growth (RXF 393 renal) | growth (SF-268 CNS) | growth (SF-295 CNS) | growth (SF-539 CNS) | growth (UACC-257 melanoma) | growth (M14 melanoma) | growth (HCT-15 colon) | growth (HT29 colon) | growth (SNB-75 CNS) | growth (SNB-19 CNS) | growth (U251 CNS) | growth (PC-3 prostate) | growth (SK-MEL-5 melanoma) | growth (UACC-62 melanoma) | growth (SK-MEL-28 melanoma) | growth (LOX IMVI melanoma)
C#CCn1c2c(c3ccccc31)C[C@]1(C)[C@H]3CC[C@@H]4[C@@H]5C(=CCC[C@H]5C(=C)C)CC[C@@]4(C)[C@]3(C)CC[C@H]1C2(C)C | 108% | 91.9% | 110% | 101% | 128% | 97.8% | 107% | 97.1% | 108% | 100% | 104% | 104% | 90.3% | 100% | 106% | 97.3% | 100% | 95.2% | 106% | 
O=C1C(Cl)=C(Nc2ccc(S(=O)(=O)c3ccc(NC4=C(Cl)C(=O)c5ccccc5C4=O)cc3)cc2)C(=O)c2ccccc21 | -15.1% (active) | 8.57% (active) | -48.5% (active) | 45.4% | -96% (active) | -56.3% (active) | 34.1% | 1.36% (active) | -81.3% (active) | -57.6% (active) | 0.496% (active) | 32.6% | 57.7% | 44.8% | 5.68% (active) | 15.8% | 49.3% | 12.5% | 14.2% | 
Cc1ccc2oc(=O)cc(-c3sc(N4CCCCC4)nc3-c3ccccc3)c2c1 | 98.5% | 97.8% | 86% | 88.1% | 101% | 87.9% | 102% | 94.7% | 105% | 97.3% | 96.9% | 99.9% | 78.1% | 95.3% | 101% | 88.1% | 91.3% |  | 103% | 91.2%
COc1ccc2c(c1)c(-c1nc(-c3cn(C)c4ncccc34)cs1)cn2CCN | 69.6% | 68.6% | 105% | 63.3% | 96.1% | 95.8% | 99.1% | 89.1% | 98.3% | 97.3% | 58.5% | 74.5% | 78.2% | 80.7% | 84.8% | 70.2% | 60.3% |  | 99% | 68.1%
Nc1ccccc1NC(=O)c1ccc(CN2CCC/C(=C\c3ccccn3)C2=O)cc1 | 45.9% | 9.55% (active) | 20.9% | 45.3% | 2.96% (active) | 25% | -2.97% (active) | 27.4% | 26.3% | 12.3% | 16.5% | 13.8% | 15.5% | 38.1% | 23.9% | 44% | -15.6% (active) | -23.6% (active) | 16.3% | 
C=C(C)[C@@H]1CC[C@]2(C(=O)O)CC[C@]3(C)[C@H](CC[C@@H]4[C@@]5(C)C/C(=C/c6cccc(I)c6)C(=O)C(C)(C)[C@@H]5CC[C@]43C)[C@@H]12 | 28.7% | 12.5% | 53.3% | 56% | 51.9% | 25.5% | 26.7% | 48.3% | 20.7% | 30.3% | 19.4% | 9.1% (active) | -36.5% (active) | 38% | 18.4% | 15.5% | 13.9% | 30.9% | 75.4% | 
O=C1CCC/C=C\C[C@H]2C=C(Cl)C(=O)/C2=C/C[C@H](CCCCC(F)(F)F)OC(=O)CCC/C=C\C[C@H]2C=C(Cl)C(=O)/C2=C/C[C@H](CCCCC(F)(F)F)O1 | 0.342% [7.5 µM] (active) | 1.45% [7.5 µM] (active) | -18.2% [7.5 µM] (active) | -22.9% [7.5 µM] (active) | -92% [7.5 µM] (active) | 6.24% [7.5 µM] (active) | -37.6% [7.5 µM] (active) | -12.5% [7.5 µM] (active) | -55.3% [7.5 µM] (active) | -62.1% [7.5 µM] (active) | 1.46% [7.5 µM] (active) | -50.5% [7.5 µM] (active) | -1.55% [7.5 µM] (active) | -37.9% [7.5 µM] (active) | -67.7% [7.5 µM] (active) | -44.8% [7.5 µM] (active) | -94.1% [7.5 µM] (active) |  | -52.6% [7.5 µM] (active) | -80.2% [7.5 µM] (active)
Cn1cc(-c2csc(-c3cn(CCCN4CCCCC4)c4ccccc34)n2)c2cccnc21 | -52.5% (active) | -70% (active) | -78.6% (active) | -81.4% (active) | -78.6% (active) | -25.6% (active) | 32% | -88.6% (active) | -80.3% (active) | -80.9% (active) | -78.2% (active) | -87.7% (active) | 49.3% | -65.6% (active) | -90.5% (active) | -55.7% (active) | -98.5% (active) |  | -82.6% (active) | -71.9% (active)
COc1cc(-c2cc3ncccc3c3nc(N)c4cccnc4c23)cc(OC)c1OC | 2.16% (active) | 16.3% | 50.9% | 36.5% | 10.9% | 29.6% | 12.4% | -1.92% (active) | 44.3% | 4.68% (active) | 21.5% | 4.14% (active) | 6.07% (active) | 44.5% | 18.9% | 22% | 15.8% |  | 62.7% | 24.1%
O=C1/C(=C\C(Cl)=C/c2ccc([N+](=O)[O-])cc2)SC(=S)N1CCc1ccc(O)cc1 | 5.69% (active) | 6.62% (active) | -64.5% (active) | 6.88% (active) | -72.5% (active) | 9.96% (active) | -31.4% (active) | -75.4% (active) | 4.06% (active) | -27.5% (active) | -49.9% (active) | -15.3% (active) | -27.7% (active) | -59.7% (active) | -88% (active) | -14.8% (active) | -78.9% (active) | -30.8% (active) | -61.2% (active) | 
N=C(N)c1ccc(-c2ccc(-c3cc(F)cc(F)c3)o2)nc1 | 104% | 15.9% | 97.3% | 78.3% | 75.2% | 90.8% | 95.9% | 88.4% | 115% | 94.7% | 77.4% | 26.2% | 72.1% | 93.2% | 85.9% | 82.4% | 88.7% | 96.3% | 98.7% | 
CCCCC/C(=C\c1ccccc1)C1OC(C)C(C)O1 (stereo not given) | 103% | 91.3% | 104% | 99.7% | 102% | 95.3% | 104% | 99.7% | 70.1% | 87.8% | 109% | 81.3% | 92.2% | 98.6% | 86.3% | 69.6% | 92.8% |  | 106% | 97.9%
COc1cc(/C=N/Nc2ncnc3c2c(C)nn3-c2ccc(F)cc2)ccc1O | 87.6% | 75.8% | 112% | 84.5% | 95.1% | 71% | 106% | 96.2% | 114% | 102% | 81.1% | 92.3% | 82.5% | 93.3% | 94.4% | 73% | 56.6% |  | 107% | 81%
C=C(C)[C@@H]1CC[C@]2(C(=O)N3CCN(C)CC3)CC[C@]3(C)[C@H](CC[C@@H]4[C@@]5(C)C/C(=C/c6ccc(C(F)(F)F)cc6)C(=O)C(C)(C)[C@@H]5CC[C@]43C)[C@@H]12 | 104% | 72.9% | 90.8% | 94.9% | 97.4% | 92.8% | 101% | 88.6% | 98.5% | 94.8% | 86.5% | 95.7% | 80.7% | 97.3% | 87.1% | 78.8% | 99.1% | 96.3% | 104% | 
COc1ccc(OC)c(-c2c(C#N)c(-c3ccco3)nc3c2c(-c2ccccc2)nn3-c2ccccc2)c1 | 102% | 105% | 112% | 90% | 99.8% | 96.2% | 98.9% | 92.6% | 99.7% | 108% | 96.9% | 105% | 84.5% | 93.3% | 103% | 83.7% | 97% | 76.6% | 106% | 
